Drawing on PubChem BioAssay (NCI), this text covers growth for 8 compounds.

The panel holds about 83,000 compounds, 20% with a hit somewhere; the sample as a whole holds those more often.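 Growth was measured after 48 h exposure to one concentration of compound in 96-well plates. Values under 10 count as active.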 Values without a mark were called inactive. Activity calls are given as the source filed them.

Common to all, as to test: NCI-60 one-dose screen, 48 h (100 = growth as untreated, 0 = no growth, -100 = all killed)
Holding throughout (details): 10 µM unless noted

For experiment [1], the system named is NCI-H23 lung.
Experiment [2] relates to NCI-H226 lung.
For experiment [3], the system named is NCI-H322M lung.
Experiment [4] concerns HOP-62 NSCLC.
Experiment [5] relates to NCI-H460 lung.
In experiment [6] the test system is NCI-H522 lung.
In experiment [7] the test system is A549/ATCC NSCLC.
Experiment [8] deals with 786-0 renal.
The subject of experiment [9] is COLO 205 colon.
For experiment [10], the system named is DU-145 prostate.
Experiment [11] concerns K-562 leukemia.
The test system of experiment [12] is MALME-3M melanoma.
The subject of experiment [13] is MDA-MB-231 breast.
For experiment [14], the system named is RXF 393 renal.
The subject of experiment [15] is SF-268 CNS.
The subject of experiment [16] is SF-295 CNS.
Experiment [17] relates to SF-539 CNS.
The test system of experiment [18] is UACC-257 melanoma.
The subject of experiment [19] is M14 melanoma.

`O=C(Nc1ccc(Br)cc1)Nc1nc2ccc([N+](=O)[O-])cc2s1`: the growth in [1] is -21.9% (active); in [2], -3.17% (active); in experiment [3], 8.37% (active); in experiment [4] it was 0.86% (active); in experiment [5], -3.34% (active); in experiment [6], 3.86% (active). Also, the growth is 5.83% (active) in experiment [7]; 11.2% in experiment [8]; -37% (active) in experiment [9]; 18.8% in experiment [10]; 2.8% (active) in [11]; -14.1% (active) in [12]. Further, the growth in [13] was -5.42% (active); in experiment [14], -27.8% (active); in experiment [15], 12.2%; in experiment [16], -40.1% (active); in experiment [17], 0.554% (active); in [18], -16.8% (active). Moreover, the growth in [19] was 2.06% (active).

In the case of `COc1ccc(C(=O)CSc2nc3c(c(Nc4ccc(S(N)(=O)=O)cc4)n2)CCCC3)cc1`, the growth in experiment [1] was 88.1%; in [2], 98%; in experiment [3], 107%; in [4], 115%; in experiment [5] it was 91.2%; in experiment [6], 91.4%. Also, the growth in experiment [7] was 92.7%; in experiment [8] it was 101%; in experiment [9], 108%; in experiment [10], 93.6%; in experiment [11], 72.7%; in [12] it was 103%. Moreover, the growth in experiment [13] is 88.1%; in experiment [14], 82.5%; in experiment [15], 108%; in [16], 90.6%; in experiment [17], 83.1%; in experiment [18], 109%. In addition, the growth in experiment [19] was 104%.

In the case of `COc1cc(OC)c(S(N)(=O)=O)cc1C(=O)/C=C/c1ccc(C)cc1`, the growth was 8.61% (active) in experiment [1]; -2.47% (active) in [2]; 34.6% in [3]; 11.9% in experiment [4]; -3.51% (active) in experiment [5]; 11% in experiment [6]. Further, the growth was 22.5% in experiment [7]; 19.9% in experiment [8]; 17% in experiment [9]; 1.29% (active) in experiment [10]; 7.24% (active) in [11]; 72.9% in experiment [12]. Further, the growth in [13] is 14.2%; in [14], -28.2% (active); in [15] it was 31.6%; in [16], 23.6%; in experiment [17], 1.82% (active); in experiment [18], 81%. The growth in experiment [19] was 41.5%.

With `N#Cc1c(Nc2ccccc2)nn2c(-c3ccc([N+](=O)[O-])cc3)ccnc12`, the growth in experiment [1] is 100%; in experiment [2] it was 104%; in experiment [3] it was 102%; in experiment [4], 109%; in [5] it was 99.3%; in [6], 94.8%. In addition, the growth is 94.4% in [7]; 98.3% in experiment [8]; 107% in experiment [9]; 109% in experiment [10]; 112% in experiment [11]; 104% in [12]. For the same compound, the growth was 102% in experiment [13]; 90.3% in experiment [14]; 100% in experiment [15]; 104% in experiment [16]; 100% in experiment [17]; 95.3% in experiment [18]. For the same compound, in experiment [19], the growth is 106%.

`CN1CCN(Cc2ccc(NC(=O)c3cncc(C#Cc4cnn5cccnc45)c3)cc2C(F)(F)F)CC1`: the growth in experiment [1] is -23.1% (active); in experiment [2], -14% (active); in [3] it was 19.8%; in experiment [4], 10.2%; in experiment [5] it was 3.16% (active); in experiment [6], -58.7% (active). Further, the growth was 5.71% (active) in [7]; 27.1% in experiment [8]; -56.6% (active) in [9]; 6.94% (active) in [10]; -11.5% (active) in [11]; -16.7% (active) in experiment [12]. Besides, the growth is 5.29% (active) in experiment [13]; -76.5% (active) in experiment [14]; -5.38% (active) in experiment [15]; 56.7% in experiment [16]; 14.8% in experiment [17]; 44.5% in [18]. For the same compound, the growth in [19] is -43.9% (active).

For the compound `Cc1ccc(CSc2nc(-c3ccc(Cl)cc3)c(C#N)c(N3CCOCC3)n2)cc1`, the growth in experiment [1] was 95%; in experiment [2], 94.4%; in [3] it was 103%; in experiment [4] it was 110%; in experiment [5], 96.2%; in [6], 78.4%. The growth was 91.8% in experiment [7]; 87.5% in experiment [8]; 125% in experiment [9]; 105% in experiment [10]; 91.5% in experiment [11]; 108% in [12]. Also, the growth in experiment [13] is 98.9%; in experiment [14], 88.3%; in [15] it was 95.5%; in [16], 98.6%; in experiment [17], 99.1%; in experiment [18], 97.6%. Further, the growth in experiment [19] is 98%.

For `COc1cc2oc(-c3cccc(C(=O)N[C@@H](CC(C)C)C(=O)OC(C)(C)C)c3)cc(=O)c2c(OC)c1OC`, the growth is 60.6% in experiment [1]; 72.6% in [2]; 90.4% in experiment [3]; 43.4% in [4]; 37.8% in [5]; 83.1% in [6]. Further, the growth in experiment [7] was 76%; in experiment [8], 67.9%; in experiment [9], 92.8%; in experiment [10], 72.8%; in experiment [11] it was 36.7%; in experiment [12] it was 96.3%. Also, the growth in [13] is 72.1%; in experiment [14], 86.2%; in experiment [15] it was 83.8%; in experiment [16] it was 52.3%; in experiment [17], 88.6%; in [18], 112%. Moreover, the growth in experiment [19] was 93.7%.

In the case of `CN1CCN(Cc2ccc(NC(=O)c3cncc(C#Cc4cnc5ccc(NCCCO)nn45)c3)cc2C(F)(F)F)CC1`, the growth in experiment [1] is -52% (active); in experiment [2], -10.1% (active); in experiment [3], 3.42% (active); in experiment [4], -36.8% (active); in [5] it was -85.6% (active); in experiment [6], -77.2% (active). The growth in experiment [7] is 5.6% (active); in experiment [8] it was -58.9% (active); in experiment [9], -78% (active); in experiment [10] it was -16.5% (active); in experiment [11], 0.484% (active); in experiment [12], -56.1% (active). Further, the growth in experiment [13] is 12.2%; in experiment [14] it was -89% (active); in experiment [15], -44.4% (active); in experiment [16], -12.1% (active); in experiment [17], -78.1% (active); in experiment [18], -43.8% (active). For the same compound, in experiment [19], the growth is -91% (active).
